Reference: PubChem BioAssay (NCI)
This is part of a sample that, as a whole, favours compounds with a hit. Of some 79,000 tested, about 15% had one in any assay. Unmarked numbers belong to inactive results. The source made the active and inactive calls. No stated cut-off is given here; in the data, active means growth inhibition above about 70%; inactive means the rest.

Key:
[1] = NCI Yeast Anticancer Drug Screen. Data for the rad50 strain (AID 155);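 further: 0% = growth of vehicle-only cultures of the same strain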; details: S. cerevisiae rad50 strain growth inhibition; at 50.0 µM; stronger effect = higher value
Method in brief: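 Cells are treated with compound, grown, and their growth is then scored against vehicle-only cultures of the same repair-deficient yeast strain.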

[2] = NCI Yeast Anticancer Drug Screen. Data for the mec2-1 strain (AID 157); details: S. cerevisiae mec2-1 strain, at 50.0 µM, stronger effect = higher value
Method in brief: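 Compounds were applied to mec2-1 yeast cells. Their growth was then compared with that of vehicle-treated cultures to give growth inhibition.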

[3] = NCI Yeast Anticancer Drug Screen. Data for the sgs1 mgt1 strain (AID 161);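 further: 0% = growth of cultures given vehicle only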; details: S. cerevisiae sgs1 mgt1 strain, at 50.0 µM, stronger effect = higher value
Method in brief: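 Percent growth inhibition was derived by comparing compound-exposed mutant yeast with vehicle-exposed cultures. The strain carries alterations in DNA damage repair.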

[4] = NCI Yeast Anticancer Drug Screen. Data for the cln2 rad14 strain (AID 165);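 further: 0% = growth equal to vehicle treated cultures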; details: S. cerevisiae cln2 rad14 strain, at 50.0 µM, stronger effect = higher value
Method in brief: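 Strain: cln2 rad14 yeast, altered in cell cycle control and DNA damage repair. Read-out: growth inhibition vs vehicle.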

[5] = NCI Yeast Anticancer Drug Screen. Data for the bub3 strain (AID 167); details: S. cerevisiae bub3 mutant strain, at 50.0 µM, stronger effect = higher value
Method in brief: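 Part of a panel of yeast mutants defective in DNA damage repair or cell cycle regulation. Each strain is grown with compound, and inhibition is calculated relative to solvent-treated cultures.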

[6] = NCI Yeast Anticancer Drug Screen. Data for the mlh1 rad18 strain (AID 175); details: S. cerevisiae mlh1 rad18 strain growth inhibition; at 50.0 µM; stronger effect = higher value
Method in brief: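 A repair-deficient yeast strain is exposed to test compound, and growth is scored relative to vehicle-treated controls.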

| Structure (SMILES) | growth inhibition [1] [%] | growth inhibition [2] [%] | growth inhibition [3] [%] | growth inhibition [4] [%] | growth inhibition [5] [%] | growth inhibition [6] |
| --- | --- | --- | --- | --- | --- | --- |
| [O]=[W](=[O])([OH])[OH] | -11.3 | -13.2 | -15.4 | 11.7 | -11.6 | -17.5% |
| CCCCCCCCCCN(CCCCCCCCCC)CC(O)c1cc(-c2ccc(Cl)cc2)nc2ccccc12 (configuration not stated) | 25.6 | 17.1 | 39.4 | 31.2 | 34.6 | 50.2% |
| CCOC(=O)NC(CC)CO (configuration not stated) | -13.1 | -22.9 | -14 | 16.1 | 5.55 | -6.9% |
| O=[N+]([O-])c1ccccc1S(=O)NCc1c(Cl)cccc1Cl (configuration not stated) | 14.1 | 13.3 | 24.5 | 22.5 | 5.2 | 24.5% |
| COc1ccc(Cl)cc1NC(=O)Nc1ccc(SC)cc1 | 24.1 | 50.6 | 56.5 | 20.8 | 33 | 35.5% |
| COc1cc2c(cc1OC)C(=O)/C(=C/c1ccc(O)cc1)CC2 | 36.5 | -8.9 | 43.5 | 24.9 | 23.2 | 22.4% |
| COc1cc(/C=C/c2cc(/C=C/c3ccc(O)c(OC)c3)c([N+](=O)[O-])cc2[N+](=O)[O-])ccc1O | 66.3 | 23.8 | 42.4 | -4.45 | 7.15 | 47.7% |
| COc1ccc(CCN2C(=O)c3cccc4c(Br)ccc(c34)C2=O)cc1 | 23.8 | 1.3 | 18.6 | 14.5 | 44.6 | 35.9% |
| C[n+]1cccc(/C=C/c2ccc3cccc(O)c3n2)c1 | 4 | -3.75 | -12.7 | -2.65 | -42.4 | 8.35% |
| CCOC(=O)CCc1ccco1 | 3.15 | -5.7 | -4.45 | 4.15 | 9.1 | 15.2% |
| CC(C)COC(=N)c1ccccc1C1(O)CCCCC1 | -19.9 | -10.1 | -9.5 | -18.8 | 0.6 | -17.6% |
| CCCc1nc2ccc(C)cc2[nH]1 | 8.4 | -9 | -18.2 | -11.3 | -1.5 | 7.9% |
| Cc1cccc(C(=O)NCCN(C)C)c1[N+](=O)[O-] | 5.55 | -20.9 | 1.2 | 14.9 | -16.4 | 3.35% |
| CCN(c1ccccc1C(=O)O)S(=O)(=O)c1ccc(C)cc1 | 1.9 | -1.95 | 23.2 | 27.6 | 22 | 11.9% |
| CCOC(=O)c1c(C(F)(F)F)oc2c1ccc1nc3nonc3nc12 | 43.6 | 21.6 | 23.1 | 27.5 | 20.9 | 35% |
| O=C1CC(=O)N2C=CC=CC2N1 (configuration not stated) | -14.8 | -21.6 | -23.1 | -4.7 | -16.7 | -13.5% |
| COC(=O)c1ccc(Cc2ccc(C(=O)OC)o2)o1 | -9.05 | 9.2 | -5.25 | -25.4 | -8.35 | -13.8% |
| CCOc1ccc(-n2c(C)c(COC(=O)NC)c(COC(=O)NC)c2C)cc1 | 16.1 | -5.9 | 68.9 | 3.8 | 67.2 | 92.5% (active) |
| CC(=O)Oc1cccn(C)c1=O | 18.6 | 19.1 | -6.35 | 24.6 | 32.5 | 21.1% |
| NC(=O)N/N=C/c1c(Cl)cccc1Cl | 15.9 | 17.2 | 1.4 | -10.7 | -27.6 | 31.5% |
| Ic1ccc(-c2ccccc2)cc1 | -2.95 | -7.7 | 12.1 | -57.7 | 34 | 29.7% |

| Structure (SMILES) | growth inhibition [1] [%] | growth inhibition [2] [%] | growth inhibition [3] [%] | growth inhibition [4] [%] | growth inhibition [5] [%] | growth inhibition [6] |
| --- | --- | --- | --- | --- | --- | --- |
| CCOc1ccc2nc(SCCl)sc2c1 | 6.1 | -2.7 | 7.65 | -14.9 | -35.1 | 2.8% |
| Cc1cc(C)c(/C=C\C(=O)c2ccccc2)c(C)c1 | 9.75 | -7.65 | -4.3 | -37.9 | 6.15 | -15.5% |
| O=C(/C=C/c1ccsc1)c1ccsc1 | -38.9 | -51.9 | -22.9 | 3.6 | 9.5 | -3.05% |
| CS(=O)(=O)CCCCCCCCCCC(=O)O | -5.4 | 13.6 | 3.4 | 3.95 | 10.4 | 15.4% |
| O=C1C[C@H]2CCCC[C@@H]2O1 | 2 | 3.55 | 26.5 | 39.1 | -13.5 | -6% |
| CN(C)CC(CN(C)C)C(=O)/C=C/c1ccc(O)cc1 | 1.4 | -2.25 | 6.05 | 6.35 | 22.4 | 5.5% |
| O=C(c1ccccc1)n1c2ccccc2c2ccccc21 | 9.55 | -3.3 | 17.6 | -1 | 26.2 | 26.2% |
| CCCCCN(CCCCC)C(C)=O | 6.85 | 5.95 | 2.3 | -0.65 | -2.15 | 7.45% |
| CC/C(=N/N(C)C)C(=O)OC(C)(C)C | -42.9 | -24.6 | -15.8 | -44.6 | 1.35 | -4.2% |
| CCOc1ccc(NC(=O)CCc2nnc(SC)o2)cc1 | 20.5 | -17.2 | -4.75 | -16.4 | 29.1 | 23.2% |
| COc1ccc2[nH]c3c(c2c1)-c1ncncc1CC3 | 37.4 | -9.65 | -3.7 | 6.1 | 40.4 | 24.4% |
| COc1cc([N+](=O)[O-])ccc1NC(=O)Nc1ccc(Cl)cc1[N+](=O)[O-] | -4.8 | 28.1 | 24.6 | -12.6 | 29.4 | 27.1% |
| C=C(C)C1CC(=O)C2(C)C(C1)OC(=O)C2C(=O)OCC (configuration not stated) | 11.6 | -0.65 | -8.3 | 8.95 | 0.1 | -6.65% |
| CS(=O)(=O)CC1=Nc2nnc(CCCCCCCc3nnc4n3C(=O)C(CS(C)(=O)=O)=N4)n2C1=O | -17 | 5.1 | 5.55 | -12.1 | -5.15 | -7.95% |
| N#CSc1nc[nH]c1C(N)=O | -38.2 | -12.4 | 3.45 | -16.6 | -26.3 | -4.4% |
| O=C1NC2OC(CO)C(O)C(O1)C2O (configuration not stated) | -9.7 | 19.4 | -24.9 | -5 | -28.8 | -25% |
| C/C=C(/C=O)[C@@H]1CC2c3c(c4ccccc4n3[C@@H](O)C1)CCN2C (some centres not stated) | -5.45 | -17.6 | -4.4 | -1.1 | -33.2 | -16.6% |
| O=Cc1cc(C(=O)c2ccccn2)c2cc(Cl)cc(Cl)c2n1 | 8.05 | 5.9 | 5.8 | -13.8 | -4.3 | 11.6% |
| Brc1cc(Br)cc(-c2nnc(-c3cccc4ccccc34)o2)c1 | -14.1 | -16.4 | 0.25 | 24.1 | 10.2 | -4.65% |
| O=C(O)c1cocc1C(=O)O | 3.2 | -3.4 | -13.6 | -14.8 | -2.65 | -3.95% |
| O=S(=O)(Nc1cccc(Cl)c1)c1ccc(F)cc1 | -8.45 | -11.2 | -13.2 | -5.4 | -11.3 | 2.5% |
